From PubChem BioAssay (EPA / NIEHS)
Values joined by “and” are separate entries in the source; they are usually repeats but may differ in a detail not shown here. Identical values can stand only once. More than one record can exist for a structure, and the calls need not agree. Active and inactive are the calls of the source. Rule for the calls: active = hit-call score of the fitted dose curve at least 0.9, where 1 is the maximum; inactive = score below 0.9.

Key:
[1] = biological target: Transcription factor E2F1 (Homo sapiens) (UniProt Q01094); assay: ATG_E2F_CIS: Attagene CIS-FACTORIAL HepG2 Assay for human E2F Transcription Factor 1 (AID 2282935); details: HepG2 Attagene cis-reporter, E2F reporter RNA transcripts; actives raise or lower the signal
Sequence of Transcription factor E2F1 (Homo sapiens) (Q01094 whole entry, looked up): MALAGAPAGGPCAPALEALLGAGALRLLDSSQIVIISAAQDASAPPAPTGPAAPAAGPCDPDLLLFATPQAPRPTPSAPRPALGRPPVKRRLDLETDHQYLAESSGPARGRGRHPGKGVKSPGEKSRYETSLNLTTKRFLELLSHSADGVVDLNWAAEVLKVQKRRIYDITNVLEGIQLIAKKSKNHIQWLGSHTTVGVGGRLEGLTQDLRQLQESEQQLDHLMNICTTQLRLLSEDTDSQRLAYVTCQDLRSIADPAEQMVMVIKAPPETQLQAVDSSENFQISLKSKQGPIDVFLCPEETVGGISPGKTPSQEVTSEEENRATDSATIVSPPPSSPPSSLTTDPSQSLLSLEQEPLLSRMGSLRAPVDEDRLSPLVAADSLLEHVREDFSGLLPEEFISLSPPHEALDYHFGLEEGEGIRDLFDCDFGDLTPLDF
Outline: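 Liver-derived HepG2 cells expressing transfected promoter-driven reporter units received test chemical for 24 hours. Signal gains or losses were fitted bidirectionally against DMSO.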

[2] = ATG_E_Box_CIS: Attagene CIS-FACTORIAL HepG2 Assay for human Enhancer Box (E-box) (AID 2282936); details: HepG2 E-box cis-reporter transcription, actives raise or lower the signal
Outline: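 In this cell-based setup, HepG2 cells bearing transfected promoter-driven reporter units were exposed to chemicals for 24 h; reporter transcripts were amplified, 6-FAM-labelled, cut with HpaI and sized by capillary electrophoresis.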

[3] = ATG_M_61_CIS: Attagene CIS-FACTORIAL HepG2 Assay for M61 Transcription Factor (Internal Marker) (AID 2282937); details: HepG2 Attagene CIS-FACTORIAL M61 internal marker reporter; actives raise or lower the signal
Outline: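 Readout is reporter mRNA by RT-PCR, fluorescent primer extension and capillary electrophoresis, with gain or loss fitted relative to DMSO. Transfected HepG2 cells carrying endogenous-TF-driven cis reporters were exposed to chemicals for 24 hours.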

[4] = ATG_EGR_CIS: Attagene CIS-FACTORIAL HepG2 Assay for human Early Growth Response 1 (EGR1) (AID 2282938); details: HepG2 Attagene CIS-FACTORIAL EGR reporter mRNA; actives raise or lower the signal
Outline: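 After 24 h compound exposure, RNA from reporter-transfected HepG2 cells was reverse-transcribed, PCR-amplified, fluorescently labelled and resolved by capillary electrophoresis. EGR1 reporter transcript changes, up or down, were fitted against DMSO, reflecting endogenous transcription-factor activity.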

[5] = ATG_M_19_CIS: Attagene CIS-FACTORIAL HepG2 Assay for M19 Transcription Factor (Internal Marker) (AID 2282939); details: HepG2 Attagene CIS-FACTORIAL M19 internal marker reporter; actives raise or lower the signal
Outline: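 Chemical-treated HepG2 (24 h) with MRTU constructs; reporter transcripts detected by fluorescent RT-PCR fragment analysis on capillary electrophoresis. Internal background marker, DMSO as baseline.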

[6] = ATG_ERE_CIS: Attagene CIS-FACTORIAL HepG2 Assay for Estrogen Response Element (ERE) (AID 2282940); details: HepG2 ERE cis-reporter, Attagene RNA transcript; actives raise or lower the signal
Outline: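 Human liver cells (HepG2) bearing transiently transfected, promoter-regulated reporter units were exposed 24 h. Reporter mRNA induction was detected by capillary electrophoresis of labelled RT-PCR products and fitted bidirectionally to DMSO.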

[7] = ATG_Ets_CIS: Attagene CIS-FACTORIAL HepG2 Assay for human Erythroblast Transformation Specific (ETS) (AID 2282941); details: HepG2 ETS cis-reporter transcription, actives raise or lower the signal
Outline: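 RT-PCR/capillary electrophoresis fluorescence read-out of reporter mRNA; HepG2 transient multi-reporter transfection; 24 h compound exposure; gain or loss of signal fitted bidirectionally relative to DMSO.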

[8] = biological target: Hepatocyte nuclear factor 3-beta (Homo sapiens) (UniProt Q9Y261); assay: ATG_FoxA2_CIS: Attagene CIS-FACTORIAL HepG2 Assay for human Forkhead box A2 (FOXA2) (AID 2282942); details: HepG2 cis-reporter transcription factor activity, 24 h; actives raise or lower the signal
Sequence of Hepatocyte nuclear factor 3-beta (Homo sapiens) (Q9Y261 whole entry, looked up): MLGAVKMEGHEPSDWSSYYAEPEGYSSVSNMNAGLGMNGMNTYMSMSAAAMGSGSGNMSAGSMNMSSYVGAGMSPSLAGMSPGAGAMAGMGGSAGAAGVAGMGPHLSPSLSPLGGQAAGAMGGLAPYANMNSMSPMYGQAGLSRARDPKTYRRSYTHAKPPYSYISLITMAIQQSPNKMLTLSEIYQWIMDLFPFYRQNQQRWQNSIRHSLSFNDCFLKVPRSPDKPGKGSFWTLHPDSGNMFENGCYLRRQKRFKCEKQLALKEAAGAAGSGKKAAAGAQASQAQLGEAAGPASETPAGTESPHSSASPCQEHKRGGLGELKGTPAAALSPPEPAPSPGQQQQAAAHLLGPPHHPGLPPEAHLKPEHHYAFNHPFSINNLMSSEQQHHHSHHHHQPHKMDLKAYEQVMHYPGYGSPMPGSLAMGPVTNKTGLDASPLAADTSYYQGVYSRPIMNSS
Outline: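 Endogenous transcription factor activity is captured via cis-element-driven reporter transcripts in transfected HepG2. Total RNA taken at 24 h post-dosing; labelled RT-PCR products resolved by capillary electrophoresis. Gain or loss fitted versus DMSO.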

[9] = ATG_FoxO_CIS: Attagene CIS-FACTORIAL HepG2 Assay for human Forkhead box O (FoxO) (AID 2282943); details: HepG2 Attagene cis-reporter, FoxO element, mRNA; actives raise or lower the signal
Outline: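 Transfected HepG2 reporter cells exposed to test chemical for 24 h; reporter RNA measured by reverse transcription, PCR and fluorescent capillary electrophoresis; curves fitted for increases and decreases against DMSO.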

[10] = ATG_GATA_CIS: Attagene CIS-FACTORIAL HepG2 Assay for human GATA Binding Protein (AID 2282944); details: HepG2 GATA cis-element reporter, Attagene multiplex mRNA; actives raise or lower the signal
Outline: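 Transfected cis-reporter HepG2 cells were treated with chemicals for 24 hours. Total RNA was then converted to cDNA, amplified with reporter-specific primers and analysed by fluorescent capillary electrophoresis, using DMSO-treated wells as baseline.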

[11] = ATG_GLI_CIS: Attagene CIS-FACTORIAL HepG2 Assay for human Zinc Finger Protein GLI1 (AID 2282945); details: HepG2, Attagene cis-factorial reporter mRNA, GLI element; actives raise or lower the signal
Outline: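 Transiently transfected HepG2 cells report endogenous transcription factor activity via cis-element-driven reporter units. After 24 h compound exposure, reporter mRNA was measured by RT-PCR with capillary electrophoresis; bidirectional fitting against DMSO baseline.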

[12] = ATG_GRE_CIS: Attagene CIS-FACTORIAL HepG2 Assay for human Glucocorticoid Response Elements (GRE) (AID 2282947); details: HepG2 GRE cis-reporter, Attagene multiplex mRNA; actives raise or lower the signal
Outline: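 Fluorescence intensity of reporter-specific cDNA fragments, separated by capillary electrophoresis, provides the signal. Constructs carry cis-regulating promoters in transiently transfected HepG2 liver cells; 24 h incubation; fitting is bidirectional against DMSO.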

[13] = ATG_ISRE_CIS: Attagene CIS-FACTORIAL HepG2 Assay for human Interferon Regulatory Factor 1 (IRF1) binding to an Interferon-Stimulated Response Element (ISRE) (AID 2282948); details: HepG2 ISRE cis-reporter (Attagene), mRNA transcription readout; actives raise or lower the signal
Outline: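 Read-out: fluorescent RT-PCR products resolved by capillary electrophoresis, reporting endogenous transcription factor activity via ISRE-driven reporter mRNA in transfected HepG2 cells dosed for 24 h; gain or loss fitted relative to DMSO.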

[14] = ATG_M_32_CIS: Attagene CIS-FACTORIAL HepG2 Assay for M32 Transcription Factor (Internal Marker) (AID 2282949); details: HepG2 Attagene cis-factorial M32 reporter, mRNA; actives raise or lower the signal;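 note: background control marker of the multiplexed CIS panel rather than a real target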
Outline: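 HepG2 human liver cells transiently transfected with cis-promoter-driven multiple reporter transcription units, dosed 24 h. Reporter mRNA quantified by RT-PCR, FAM-labelled primer extension, HpaI digest and capillary electrophoresis; bidirectional fit versus DMSO baseline.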

[15] = ATG_M_06_CIS: Attagene CIS-FACTORIAL HepG2 Assay for M06 Transcription Factor (Internal Marker) (AID 2282950); details: HepG2 Attagene CIS-FACTORIAL M06 internal marker reporter; actives raise or lower the signal
Outline: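 Cells (HepG2, transiently carrying cis-driven reporter units) receive chemical for 24 h before RNA isolation. Reporter cDNA is PCR-amplified, FAM-labelled by primer extension, HpaI-digested and sized on a capillary analyser.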

[16] = biological target: Hypoxia-inducible factor 1-alpha (Homo sapiens) (UniProt Q16665); assay: ATG_HIF1a_CIS: Attagene CIS-FACTORIAL HepG2 Assay for human Hypoxia Inducible Factor 1 (HIF1A) (AID 2282951); details: HepG2 Attagene cis-factorial HIF1a reporter transcription; actives raise or lower the signal
Sequence of Hypoxia-inducible factor 1-alpha (Homo sapiens) (Q16665 whole entry, looked up): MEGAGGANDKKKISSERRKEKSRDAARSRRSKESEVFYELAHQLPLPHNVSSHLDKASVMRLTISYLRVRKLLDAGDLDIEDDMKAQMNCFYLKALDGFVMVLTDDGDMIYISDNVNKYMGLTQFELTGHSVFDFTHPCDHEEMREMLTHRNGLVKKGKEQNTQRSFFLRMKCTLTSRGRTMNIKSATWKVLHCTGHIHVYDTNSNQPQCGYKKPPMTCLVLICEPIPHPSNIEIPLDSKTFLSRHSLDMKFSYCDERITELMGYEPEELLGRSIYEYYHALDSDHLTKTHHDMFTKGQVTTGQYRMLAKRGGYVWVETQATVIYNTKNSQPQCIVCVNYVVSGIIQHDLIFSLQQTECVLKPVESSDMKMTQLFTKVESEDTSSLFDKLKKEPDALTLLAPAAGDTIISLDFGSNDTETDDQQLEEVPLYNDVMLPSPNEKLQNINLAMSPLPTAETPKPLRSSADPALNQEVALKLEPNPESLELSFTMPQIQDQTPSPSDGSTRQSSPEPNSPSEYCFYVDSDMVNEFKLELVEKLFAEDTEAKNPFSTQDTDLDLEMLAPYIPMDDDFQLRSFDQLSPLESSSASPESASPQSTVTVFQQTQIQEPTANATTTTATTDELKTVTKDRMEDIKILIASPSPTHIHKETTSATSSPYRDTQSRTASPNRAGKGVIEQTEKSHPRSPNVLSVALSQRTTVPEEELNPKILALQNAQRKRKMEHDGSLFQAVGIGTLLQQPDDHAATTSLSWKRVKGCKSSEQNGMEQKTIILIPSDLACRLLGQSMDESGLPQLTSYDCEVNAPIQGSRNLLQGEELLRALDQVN
Outline: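 Activity is fitted in both directions relative to DMSO. Reporter transcripts are read by RT-PCR, fluorescent primer extension and capillary electrophoresis after 24 h chemical treatment. The cells are HepG2 carrying transiently transfected cis-element-driven reporter units responding to endogenous factors.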

[17] = biological target: Heat shock factor protein 1 (Homo sapiens) (UniProt Q00613); assay: ATG_HSE_CIS: Attagene CIS-FACTORIAL HepG2 Assay for human Heat Shock Transcription Factor 1 (HSE) (AID 2282953); details: HepG2 HSE cis-reporter, Attagene RNA transcription; actives raise or lower the signal
Sequence of Heat shock factor protein 1 (Homo sapiens) (Q00613 whole entry, looked up): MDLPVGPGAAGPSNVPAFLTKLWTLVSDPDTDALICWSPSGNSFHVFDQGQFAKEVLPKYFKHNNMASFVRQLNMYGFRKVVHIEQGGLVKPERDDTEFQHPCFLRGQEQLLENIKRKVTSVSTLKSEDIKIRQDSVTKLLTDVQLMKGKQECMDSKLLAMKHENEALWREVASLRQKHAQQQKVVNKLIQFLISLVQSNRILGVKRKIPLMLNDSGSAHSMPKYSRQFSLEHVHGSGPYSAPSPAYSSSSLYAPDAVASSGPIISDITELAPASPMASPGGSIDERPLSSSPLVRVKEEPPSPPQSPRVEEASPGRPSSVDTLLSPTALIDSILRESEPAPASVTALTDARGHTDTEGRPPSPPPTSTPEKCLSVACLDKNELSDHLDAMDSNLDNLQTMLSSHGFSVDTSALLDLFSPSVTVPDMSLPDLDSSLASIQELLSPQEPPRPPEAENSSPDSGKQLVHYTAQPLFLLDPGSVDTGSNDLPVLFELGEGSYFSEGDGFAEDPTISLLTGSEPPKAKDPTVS
Outline: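 Liver-derived HepG2 cells carry transiently introduced multiple reporter units governed by cis promoters. Reporter RNA measured 24 h post-dose through reverse transcription, PCR amplification, fluorescent labelling and capillary electrophoresis, normalised to DMSO.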

[18] = ATG_MRE_CIS: Attagene CIS-FACTORIAL HepG2 Assay for human Metal Responsive Element (MRE) (AID 2282954); details: HepG2 MRE cis-reporter transcription, Attagene multiplex; actives raise or lower the signal
Outline: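 Measured here is mRNA induction from an MRE cis-element reporter in HepG2 after 24 h, quantified by fluorescence of labelled RT-PCR products on capillary electrophoresis; gain- and loss-of-signal fits use DMSO as baseline.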

[19] = biological target: Hepatocyte nuclear factor 6 (Homo sapiens) (UniProt Q9UBC0); assay: ATG_HNF6_CIS: Attagene CIS-FACTORIAL HepG2 Assay for human Hepatocyte Nuclear Factor 6 (HNF6) (AID 2282952); details: HepG2 Attagene cis-factorial HNF6 reporter transcription; actives raise or lower the signal
Sequence of Hepatocyte nuclear factor 6 (Homo sapiens) (Q9UBC0 whole entry, looked up, the tested form may be a part): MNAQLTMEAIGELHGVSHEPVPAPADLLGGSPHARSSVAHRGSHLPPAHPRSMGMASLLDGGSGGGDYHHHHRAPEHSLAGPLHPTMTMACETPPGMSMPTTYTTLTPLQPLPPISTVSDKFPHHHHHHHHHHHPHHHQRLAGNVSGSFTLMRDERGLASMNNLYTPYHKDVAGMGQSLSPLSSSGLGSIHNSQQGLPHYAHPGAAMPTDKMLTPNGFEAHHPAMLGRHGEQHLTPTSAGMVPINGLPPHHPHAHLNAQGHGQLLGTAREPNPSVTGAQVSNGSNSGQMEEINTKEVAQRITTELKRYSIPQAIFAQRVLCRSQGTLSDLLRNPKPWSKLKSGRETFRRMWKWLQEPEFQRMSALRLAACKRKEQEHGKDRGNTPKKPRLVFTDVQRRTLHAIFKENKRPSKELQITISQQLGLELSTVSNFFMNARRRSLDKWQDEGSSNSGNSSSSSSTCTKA
Outline: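 Readout: fluorescent reporter-transcript fragments resolved by capillary electrophoresis after RT-PCR, reflecting endogenous factor activity in transfected HepG2. Exposure 24 h. Gain or loss of signal fitted bidirectionally against DMSO.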

CCOC(=O)CC(SP(=S)(OC)OC)C(=O)OCC (stereo not drawn)
outcome [1]: inactive
outcome [2]: inactive
outcome [3]: inactive
AC50 [4]: 100 µM (active)
outcome [4]: inactive
outcome [5]: inactive
AC50 [6]: 100 µM (active) and 27 µM (active)
outcome [7]: inactive
outcome [8]: inactive
outcome [9]: inactive
outcome [10]: inactive
outcome [11]: inactive
outcome [12]: inactive
outcome [13]: inactive
outcome [14]: inactive
outcome [15]: inactive
AC50 [16]: 24.4 µM (active)
outcome [16]: inactive
outcome [17]: inactive
AC50 [18]: 100 µM (active) and 13.2 µM (active)

C=CCC1=C(C)C(OC(=O)C2C(C=C(C)C)C2(C)C)CC1=O (stereo not drawn)
AC50 [1]: 132 µM (active)
outcome [1]: inactive
AC50 [2]: 46.9 µM (active)
outcome [2]: inactive
outcome [3]: inactive
AC50 [5]: 161 µM (active)
outcome [5]: inactive
AC50 [6]: 35 µM (active) and 26.7 µM (active) and 12.7 µM (active)
outcome [6]: inactive
AC50 [7]: 163 µM (active)
outcome [7]: inactive
AC50 [8]: 83.3 µM (active) and 125 µM (active) and 50 µM (active)
outcome [8]: inactive
AC50 [9]: 152 µM (active)
outcome [9]: inactive
AC50 [11]: 67.2 µM (active) [middle of 5 runs]
outcome [11]: inactive
outcome [12]: inactive
outcome [13]: inactive
AC50 [14]: 107 µM (active)
outcome [14]: inactive
outcome [15]: inactive
AC50 [16]: 35 µM (active) [middle of 4 runs]
outcome [16]: inactive
AC50 [17]: 74.8 µM (active) [middle of 6 runs]
AC50 [18]: 43.8 µM (active) [middle of 6 runs]

Oc1ccccc1-c1ccccc1
outcome [1]: inactive
outcome [2]: inactive
outcome [3]: inactive
outcome [5]: inactive
AC50 [6]: 13.1 µM (active)
outcome [6]: inactive
outcome [7]: inactive
outcome [8]: inactive
outcome [9]: inactive
AC50 [11]: 23 µM (active)
outcome [11]: inactive
AC50 [13]: 68.5 µM (active)
outcome [13]: inactive
outcome [14]: inactive
outcome [15]: inactive
outcome [16]: inactive
AC50 [17]: 189 µM (active)
outcome [17]: inactive
AC50 [18]: 65.7 µM (active)
outcome [18]: inactive

CCOP(=S)(OCC)SCn1c(=O)oc2cc(Cl)ccc21
outcome [1]: inactive
outcome [2]: inactive
outcome [3]: inactive
outcome [4]: inactive
outcome [5]: inactive
outcome [6]: inactive
AC50 [7]: 50 µM (active)
outcome [8]: inactive
outcome [9]: inactive
outcome [11]: inactive
outcome [12]: inactive
outcome [13]: inactive
outcome [14]: inactive
outcome [15]: inactive
AC50 [16]: 28.8 µM (active)
AC50 [17]: 78.7 µM (active)
AC50 [18]: 66.2 µM (active)

O=C(Nc1ccccc1)Nc1ccnc(Cl)c1
outcome [1]: inactive
outcome [2]: inactive
outcome [3]: inactive
AC50 [4]: 50 µM (active)
outcome [5]: inactive
outcome [6]: inactive
outcome [7]: inactive
outcome [8]: inactive
AC50 [9]: 13 µM (active)
outcome [11]: inactive
outcome [12]: inactive
outcome [13]: inactive
outcome [14]: inactive
outcome [15]: inactive
outcome [16]: inactive
outcome [17]: inactive
AC50 [18]: 37 µM (active)

CCCC1COC(Cn2cncn2)(c2ccc(Cl)cc2Cl)O1 (stereo not drawn)
AC50 [1]: 85.1 µM (active)
outcome [1]: inactive
outcome [2]: inactive
outcome [3]: inactive
outcome [4]: inactive
outcome [5]: inactive
AC50 [6]: 1.71 µM (active)
outcome [6]: inactive
AC50 [7]: 58 µM (active)
outcome [7]: inactive
outcome [8]: inactive
outcome [9]: inactive
outcome [11]: inactive
outcome [12]: inactive
outcome [13]: inactive
outcome [14]: inactive
outcome [15]: inactive
AC50 [16]: 50 µM (active)
outcome [16]: inactive
outcome [19]: inactive
outcome [17]: inactive
AC50 [18]: 50 µM (active)
outcome [18]: inactive
